According to PubChem BioAssay (Tox21):
A number with no mark means an inactive call. Records with an inconclusive call do not appear. A call without a number means that no potency is given here. Active and inactive are the calls of the source. Unless noted, calls come from the whole dose curve; as a rule, active = well fitted curve in the direction sought with a large enough effect in the repeat runs; inconclusive = weak or mixed curves; inactive = no such curve, though single readings can be large; an effect the other way counts as inactive or inconclusive.

Experiments:
[1] = A CellTox Green Cytotoxicity Assay to monitor cytotoxicity in HEK293 cells - 32 hour (AID 1224881); note: nearly all actives have a fitted effect of over 40% in size
Summary of the method: (§1)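 Dead-cell fluorescence measured kinetically: asymmetric cyanine dye, HEK293, 600 cells/well, 5 h settle, 23 nL cpd/DMSO, 37 C, reads 0–40 h every 8 h.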

[2] = A CellTox Green Cytotoxicity Assay to monitor cytotoxicity in HepG2 cells - 0 hour (AID 1224882); note: nearly all actives have a fitted effect of over 35% in size; note: potency is the fitted concentration of half-maximal effect
Summary of the method: (§2)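 First, HepG2 cells (600/well) mixed with reagent were plated; second, after 5 h at 37 C they received compounds via pintool; third, fluorescence was measured at 0 h through 40 h at 8 h intervals.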

[3] = A CellTox Green Cytotoxicity Assay to monitor cytotoxicity in HepG2 cells - 32 hour (AID 1224883); note: nearly all actives have a fitted effect of over 50% in size; note: potency is the fitted concentration of half-maximal effect
Summary of the method: as §2

[4] = A CellTox Green Cytotoxicity Assay to monitor cytotoxicity in HEK293 cells - 8 hour (AID 1224884); note: nearly all actives have a fitted effect of over 35% in size; note: potency is the fitted concentration of half-maximal effect
Summary of the method: as §1

[5] = qHTS RealTime-Glo MT Cell Viability Assay in HepG2 cells - 16 hour (AID 1224885); note: nearly all actives have a fitted effect of over 50% in size; note: potency is the fitted concentration of half-maximal effect
Summary of the method: (§3)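 qHTS, HepG2, 600 cells/well, RealTime-Glo (NanoLuc + prosubstrate) added with cells; 5 h preincubation; DMSO compound addition; 37 C; luminescence at 0/8/16/24/32/40 h.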

[6] = qHTS RealTime-Glo MT Cell Viability Assay in HEK293 cells - 24 hour (AID 1224886); note: nearly all actives have a fitted effect of over 50% in size; note: potency is the fitted concentration of half-maximal effect
Summary of the method: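 Assay medium contained NanoLuc luciferase plus cell-permeant prosubstrate, added with HEK293 cells at 600 cells/well. After 5 h at 37 C/5% CO2 compounds were added; plates stayed at 37 C for 40 h with serial luminescence reads.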

[7] = qHTS RealTime-Glo MT Cell Viability Assay in HEK293 cells - 8 hour (AID 1224887); note: nearly all actives have a fitted effect of over 50% in size; note: potency is the fitted concentration of half-maximal effect
Summary of the method: (§4)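 600 HEK293 cells per well, dispensed already mixed with RealTime-Glo MT reagents. Compound dosing came 5 h later. The same wells were read for luminescence at 0, 8, 16, 24, 32 and 40 h of exposure at 37 C.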

[8] = A CellTox Green Cytotoxicity Assay to monitor cytotoxicity in HEK293 cells - 16 hour (AID 1224888); note: nearly all actives have a fitted effect of over 35% in size
Summary of the method: as §1

[9] = A CellTox Green Cytotoxicity Assay to monitor cytotoxicity in HepG2 cells - 8 hour (AID 1224890); note: nearly all actives have a fitted effect of over 45% in size; note: potency is the fitted concentration of half-maximal effect
Summary of the method: as §2

[10] = qHTS assay to identify small molecule antagonists of the estrogen receptor alpha (ER-alpha) signaling pathway using the BG1 cell line in the presence of 0.1 nM 17-beta-estradiol - cell viability counter screen (AID 1259241); note: nearly all actives have a fitted effect of over 40% in size; note: potency is the fitted concentration of half-maximal effect
Summary of the method: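 CellTiter-Fluor read (30 min, 37C) on ER-alpha/ERE-luc VM7Luc4E2 cells; 22 hr compound treatment; agonist 0.1 nM E2 final; same-well multiplex.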

[11] = qHTS assay to identify small molecule antagonists of the androgen receptor (AR) signaling pathway using the MDA cell line in the presence of 0.5 nM R1881 - cell viability counter screen (AID 1259242); note: nearly all actives have a fitted effect of over 45% in size
Summary of the method: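 qHTS format. MDA-kb2 (MMTV-luc, AR/GR responsive) + cpd + 0.5 nM R1881 final, 16 hr 37C/0% CO2 → CellTiter-Fluor 30 min → fluorescence intensity.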

[12] = qHTS assay to identify small molecule HDAC inhibitors (AID 1259364); note: potency is the fitted concentration of half-maximal effect;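 note: wild-type HCT-116 cells with endogenous class I/II HDAC activity; nearly all actives have a fitted effect of over 45% in size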
Summary of the method: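 Quantitative high-throughput format: overnight-seeded HCT-116 cells got compounds for 2 hr at 37C; HDAC-Glo I/II reagent added, 30 min RT, luminescence measured.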

[13] = qHTS assay to identify small molecule HDAC inhibitors - cell viability counter screen (AID 1259365)
Summary of the method: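 To flag cytotoxic hits, 1,500 wild-type HCT-116 cells per well, plated the day before, receive test compounds for 2hr at 37 C before CellTiter-Glo reagent and a luminescence read.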

[14] = qHTS assay to identify small molecule agonists of the sonic hedgehog signaling (Shh) pathway - cell viability counter screen (AID 1259366); note: nearly all actives have a fitted effect of over 50% in size; note: potency is the fitted concentration of half-maximal effect
Summary of the method: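 Fluorescence from CellTiter-Fluor reports live cells in this counter screen. NIH/3T3-derived Gli1-Luc reporter cells receive test compounds for 24hr at 37C; reagent goes in at 23hr.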

[15] = qHTS assay to identify small molecule antagonists of the sonic hedgehog signaling (Shh) pathway - cell viability counter screen (AID 1259367); note: nearly all actives have a fitted effect of over 55% in size; note: potency is the fitted concentration of half-maximal effect
Summary of the method: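 CellTiter-Fluor signal in conditioned medium-stimulated 3T3 Gli1-Luc cells, 23 hr compound exposure, 37C.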

[16] = qHTS assay to identify small molecule phospholipidosis (PLD) inducers (AID 1259344; active = well fitted curve in the direction sought with a large enough effect; an effect the other way counts as inactive or inconclusive)
Summary of the method: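 Accumulated phospholipid, stained red by LipidTOX during 24 h compound treatment of HepG2 cells at 37 C, is quantified from images as pit number and intensity, normalised per cell using Hoechst-stained nuclei.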

[17] = target: Androgen receptor (Homo sapiens) (UniProt P10275); experiment: qHTS assay to identify small molecule antagonists of the androgen receptor (AR) signaling pathway using the MDA cell line in the presence of 0.5 nM R1881 (AID 1259243); note: nearly all actives have a fitted effect of over 50% in size
Androgen receptor (Homo sapiens), sequence (P10275 whole entry, looked up): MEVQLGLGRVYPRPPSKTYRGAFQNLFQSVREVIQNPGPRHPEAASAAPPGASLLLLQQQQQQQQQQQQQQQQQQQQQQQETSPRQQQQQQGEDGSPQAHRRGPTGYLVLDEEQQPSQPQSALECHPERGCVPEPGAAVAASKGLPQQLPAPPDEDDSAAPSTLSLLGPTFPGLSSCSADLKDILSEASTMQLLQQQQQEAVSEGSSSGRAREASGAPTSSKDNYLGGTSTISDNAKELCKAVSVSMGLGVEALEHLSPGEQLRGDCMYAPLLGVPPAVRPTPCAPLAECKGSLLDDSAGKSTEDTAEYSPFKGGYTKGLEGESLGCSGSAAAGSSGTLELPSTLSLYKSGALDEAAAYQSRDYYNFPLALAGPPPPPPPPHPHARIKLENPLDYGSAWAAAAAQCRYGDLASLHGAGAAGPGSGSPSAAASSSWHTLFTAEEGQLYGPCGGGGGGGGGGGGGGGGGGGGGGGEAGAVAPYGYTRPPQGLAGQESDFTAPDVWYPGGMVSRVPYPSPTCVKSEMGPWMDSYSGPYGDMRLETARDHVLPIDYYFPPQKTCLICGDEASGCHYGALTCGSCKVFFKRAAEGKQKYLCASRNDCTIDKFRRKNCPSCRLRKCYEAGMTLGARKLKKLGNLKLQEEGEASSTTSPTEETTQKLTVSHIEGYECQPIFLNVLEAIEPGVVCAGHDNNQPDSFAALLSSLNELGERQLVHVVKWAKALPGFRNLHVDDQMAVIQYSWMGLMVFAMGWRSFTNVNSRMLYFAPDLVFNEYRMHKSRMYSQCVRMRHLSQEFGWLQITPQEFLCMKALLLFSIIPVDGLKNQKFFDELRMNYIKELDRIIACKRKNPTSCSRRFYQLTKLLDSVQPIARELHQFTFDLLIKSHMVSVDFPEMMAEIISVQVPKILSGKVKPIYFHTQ
Summary of the method: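 Antagonist mode quantitative HTS in MDA-kb2 MMTV-luciferase cells, agonist R1881 at 0.5 nM final, 16 hr exposure at 37C and 0% CO2, luminescent detection.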

[18] = target: Estrogen receptor (Homo sapiens) (UniProt P03372); experiment: qHTS assay to identify small molecule antagonists of the estrogen receptor alpha (ER-alpha) signaling pathway using the BG1 cell line in the presence of 0.1 nM 17-beta-estradiol (AID 1259244); note: nearly all actives have a fitted effect of over 50% in size
Estrogen receptor (Homo sapiens), sequence (P03372 whole entry, looked up): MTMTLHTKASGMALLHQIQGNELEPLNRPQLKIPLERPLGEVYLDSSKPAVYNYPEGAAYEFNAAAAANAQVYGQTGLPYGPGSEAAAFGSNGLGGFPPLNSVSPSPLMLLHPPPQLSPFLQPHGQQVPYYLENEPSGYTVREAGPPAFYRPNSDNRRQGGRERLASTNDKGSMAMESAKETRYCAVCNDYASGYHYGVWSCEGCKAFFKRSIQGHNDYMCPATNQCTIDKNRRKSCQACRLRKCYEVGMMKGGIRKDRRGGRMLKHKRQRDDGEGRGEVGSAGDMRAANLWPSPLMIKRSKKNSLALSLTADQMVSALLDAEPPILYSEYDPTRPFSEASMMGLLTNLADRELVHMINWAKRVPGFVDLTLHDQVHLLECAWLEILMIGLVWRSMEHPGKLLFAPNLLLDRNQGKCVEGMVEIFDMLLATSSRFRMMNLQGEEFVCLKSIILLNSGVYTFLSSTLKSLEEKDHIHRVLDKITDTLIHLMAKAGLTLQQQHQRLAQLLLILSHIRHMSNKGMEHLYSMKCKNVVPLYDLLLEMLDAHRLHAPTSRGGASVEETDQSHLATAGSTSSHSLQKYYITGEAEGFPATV
Summary of the method: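 Reporter is a stably transfected luciferase under four estrogen responsive elements in VM7Luc4E2 cells expressing native full-length ER-alpha; inhibition of 0.1 nM (final) 17beta-estradiol-driven signal over 22 h is read by luminescence.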

[19] = qHTS RealTime-Glo MT Cell Viability Assay in HepG2 cells - 0 hour (AID 1224889); note: nearly all actives have a fitted effect of over 50% in size
Summary of the method: as §3

[20] = qHTS RealTime-Glo MT Cell Viability Assay in HEK293 cells - 0 hour (AID 1224880); note: top concentration of the series differs between compounds; nearly all actives have a fitted effect of over 45% in size
Summary of the method: as §4

SMILES	Potency [1]	Potency [2]	Potency [3]	Potency [4]	Potency [5]	Potency [6]	Potency [7]	Potency [8]	Potency [9]	Potency [10]	Potency [11]	Potency [12]	Potency [13]	Potency [14]	Potency [15]	PLD induction [16]	Potency [17]	Potency [18]	Potency [19]	Potency [20]
CCCCCCCCC(CCCCCC)C(=O)O (centres undefined)	inactive	inactive	61.6 µM (active)	inactive	inactive	inactive	inactive	inactive	inactive	inactive	inactive	inactive	inactive	inactive	inactive	–	–	–	–	–
C[C@@]12CCC[C@H]1[C@@H]1CC[C@H]3C[C@@H](O)CC[C@]3(C)[C@H]1CC2	inactive	inactive	inactive	inactive	inactive	inactive	inactive	inactive	inactive	inactive	inactive	inactive	inactive	–	inactive	17.2% [at 7.66 µM]	–	–	–	–
C1COC1	inactive	inactive	inactive	inactive	inactive	inactive	inactive	inactive	inactive	inactive	inactive	inactive	–	inactive	inactive	–	inactive	inactive	–	–
Cc1cc(C)c(N)cc1C	inactive	inactive	inactive	inactive	inactive	inactive	inactive	inactive	inactive	inactive	inactive	inactive	inactive	inactive	inactive	–	–	–	inactive	–
CC(=O)Nc1ccc(C)cc1C	–	inactive	inactive	inactive	inactive	inactive	inactive	inactive	inactive	inactive	inactive	inactive	inactive	inactive	inactive	–	–	–	inactive	inactive
CC1=C(CC=O)C(C)(C)CCC1	inactive	inactive	inactive	inactive	inactive	inactive	inactive	inactive	inactive	inactive	inactive	inactive	inactive	inactive	inactive	–	–	–	inactive	–
FC(F)(F)c1ccccc1Cl	inactive	inactive	inactive	inactive	inactive	inactive	inactive	inactive	inactive	inactive	inactive	inactive	inactive	–	inactive	–	–	–	inactive	–
O=C1c2ccccc2C(=O)N1CCc1noc(-c2ccc(CN3CCCCCC3)s2)n1	–	35.7 µM (active)	35.7 µM (active)	35.7 µM (active)	–	35.7 µM (active)	35.7 µM (active)	–	31.8 µM (active)	inactive	inactive	inactive	inactive	–	inactive	–	–	–	inactive	inactive
CCC(=O)OC	inactive	inactive	inactive	inactive	inactive	inactive	inactive	inactive	inactive	inactive	inactive	inactive	inactive	inactive	inactive	–	inactive	inactive	inactive	–
O=c1[nH]ncc2ccccc12	inactive	inactive	inactive	inactive	inactive	inactive	inactive	inactive	inactive	inactive	inactive	inactive	inactive	inactive	inactive	–	–	inactive	inactive	–
Oc1cc2c(cc1O)[C@H]1c3ccc(O)c(O)c3OC[C@@]1(O)C2	–	inactive	–	–	44.2 µM (active)	inactive	22.2 µM (active)	–	inactive	27.6 µM (active)	–	55.1 µM (active)	inactive	27.6 µM (active)	27.6 µM (active)	–	–	–	inactive	inactive
Cc1ccc(OC(=O)c2ccccc2O)cc1	–	inactive	inactive	inactive	inactive	inactive	inactive	–	inactive	inactive	inactive	15.4 µM (active)	inactive	inactive	inactive	–	–	–	–	inactive
Cc1cc(O)c(C)c(C)c1O	–	inactive	inactive	inactive	inactive	–	–	inactive	inactive	inactive	inactive	inactive	inactive	inactive	inactive	–	inactive	inactive	inactive	inactive
CN1C[C@H](C(=O)N[C@]2(C)O[C@@]3(O)[C@@H]4CCCN4C(=O)[C@H](Cc4ccccc4)N3C2=O)C[C@@H]2c3cccc4[nH]cc(c34)C[C@H]21	–	inactive	–	inactive	–	21.3 µM (active)	23.9 µM (active)	–	inactive	–	inactive	inactive	inactive	–	inactive	–	–	–	inactive	inactive
COc1ccccc1N1CCN(CCCCNC(=O)c2ccc(-c3ccc(C(C)=O)cc3)cc2)CC1	–	inactive	–	inactive	inactive	1.69 µM (active)	–	inactive	inactive	inactive	–	inactive	inactive	inactive	inactive	–	–	–	inactive	inactive
CCCCCCCCCI	inactive	inactive	inactive	inactive	inactive	inactive	inactive	inactive	inactive	inactive	inactive	inactive	–	inactive	inactive	–	–	inactive	inactive	–
